ClpP mod = qHTS Assay for Activators of ClpP. ATP-dependent Clp protease proteolytic subunit (Bacillus subtilis (strain 168)), P80244. purified B. subtilis ClpP, FRET peptide cleavage, 20 min. Potency, µM (highest dose often 57.5 µM), inactives show at the top dose activity change, negative = active. hit rate 1.9% among 340,000. AID 651965, 2013; active = well fitted falling curve with a large enough effect; note: the source files actives as falling curves though it sought activators and does not explain the sign; nearly all actives have a fitted effect of over 65% in size
Target sequence (P80244 whole entry, looked up): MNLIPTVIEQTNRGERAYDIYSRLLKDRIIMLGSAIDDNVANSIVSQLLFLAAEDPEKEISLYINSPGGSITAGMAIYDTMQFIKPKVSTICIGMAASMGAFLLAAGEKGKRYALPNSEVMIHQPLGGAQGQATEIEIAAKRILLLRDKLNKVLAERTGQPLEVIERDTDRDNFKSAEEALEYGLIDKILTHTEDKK
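ClpP 10 microg/mL final, pH 8 Tris/KCl buffer with BSA, glycerol, Tween-20; compound pinned in; FRET-FV substrate; RT 20 min; Ex320/Em430; ΔFRET vs ADEP 5.8 microM, DMSO, no enzyme.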
aSyn rescue = qHTS of alpha-syn Inhibitors | hit rate 0.14% among 370,000 | Potency, µM (titrated, usually from 46.1 µM), inactives show top-dose growth rescue (activation), usual class: activators | Yeast expressing alpha-synuclein, growth rescue, BacTiter-Glo, 24 h | AID 652106, 2013; note: % of control where 0% means no effect; nearly all actives have a fitted effect of over 65% in size
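Rescue of yeast growth: cells expressing toxic alpha-synuclein, induced in galactose at OD600 0.02, incubated with compound 24 h at 30 C. ATP luminescence quantified growth; inhibitors of toxicity appear as activators.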
TDP43 rescue = qHTS of TDP-43 Inhibitors. TDP-43 expressing yeast growth rescue, BacTiter-Glo, 24 h. Potency, µM (series often up to 46.1 µM), for inactives: at the top dose growth rescue (activation), usual class: activators. hit rate 1.8% among 410,000. AID 652104, 2013; note: % of control where 0% means no effect; nearly all actives have a fitted effect of over 50% in size
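Galactose-induced TDP-43 yeast, OD600=0.02, compound pinned; 24 hr, 30 deg C; BacTiter-Glo luminescence for growth. Inhibitors of TDP-43 toxicity read as activators.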
MmCpn inh = Inhibitors of TCP-1 ring complex (TRiC) of Methanococcus maripaludis (MmCpn): qHTS | Chaperonin Mm-Cpn (Methanococcus maripaludis) | purified Mm-Cpn ATPase, ADP Transcreener TR-FRET | Potency, µM (top dose mostly 76.9 µM), without a hit: top-dose activity, negative = inhibition, usual class: inhibitors | hit rate 0.031% among 330,000 | AID 504842, 2011; note: % is set by controls: 0 for no effect and ±100 for the full control effect; nearly all actives have a fitted effect of over 80% in size
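ATPase turnover read by TR-FRET ADP competition (Eu cryptate antibody/ADP-d2, 665/590 nm): 10uM ATP final, 25nM Mm-CPN final, 30 min 37degC after 10-min compound preincubation, pH 7.4 Tris/KCl/MgCl2/DTT buffer.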
FUS suppressor = qHTS for Suppressors of FUS Proteinopathy: Primary screen using FUS-linked yeast assay. S. cerevisiae FUS-expressing, growth rescue, OD600, 24 h. hit rate 0.24% among 390,000. Potency, µM (doses to about 76.6 µM), usual class: activators. AID 1347120, 2019;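 note: plate controls were DMSO vehicle for no effect and reference control for full effect; nearly all actives have a fitted effect of over 55% in size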
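Steps: raffinose overnight preculture; dilution to OD 0.005 in 2% galactose minimal medium; compound addition (concentration series); 24hr at 30C, 99% humidity; absorbance read at 600 nm.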
Abeta rescue = qHTS for compounds that reverse cellular toxicity of Amyloid beta (A-beta) peptide in yeast: Primary Screen; yeast expressing A-beta42, growth rescue, OD600, 48 h; response scale: 0% DMSO, 100% iron-clioquinol control; Potency, µM (titrated, usually from 46.1 µM), most hits filed as activators; hit rate 0.063% among 410,000; note: nearly all actives have a fitted effect of over 55% in size
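Growth rescue measured by 600 nm absorbance after 48 h yeast culture at 30 C with compound. Values normalized between DMSO and an equimolar ferric chloride plus clioquinol control.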
* marks the source's active call; other numbers are inactive results. In the library only some 3.6% were active in any assay of this set; here they are far more common. Unless noted, calls come from the whole dose curve; as a rule, active = well fitted curve in the direction sought with a large enough effect; inconclusive = small, poorly fitted or top-dose-only effect, or another doubt; inactive = no such curve, though single readings can be large; an effect the other way counts as inactive or inconclusive. Potency is the fitted concentration of half-maximal effect.

`Cc1cn(C)c(CC(=O)N2CCN(c3ccccc3F)CC2)c1C(=O)O` gave ClpP mod 0%, TDP43 rescue 17%, FUS suppressor inactive and Abeta rescue inactive.
COc1ccc(-c2cc(C(=O)NCCN3CCOCC3)c3ccccc3n2)cc1OC was read as ClpP mod -4%, aSyn rescue 2%, TDP43 rescue 7%, MmCpn inh 3% and Abeta rescue inactive.
`Cc1cc(NC(=O)c2cc(-c3ccccc3Cl)nc3ccccc23)no1` gave ClpP mod -2%, aSyn rescue 2%, TDP43 rescue 14µM*, MmCpn inh -28%, FUS suppressor inactive and Abeta rescue inactive.
For Clc1ccc(CSc2nnc(-c3ccccn3)n2Cc2cccs2)cc1Cl the results were ClpP mod -2%, aSyn rescue 11%, TDP43 rescue inconclusive, FUS suppressor inconclusive and Abeta rescue inactive.
Screening COc1cccc(CNC(=O)C(NS(=O)(=O)c2ccc3c(c2)oc(=O)n3C)C(C)C)c1 (stereo not drawn) returned ClpP mod 1%, TDP43 rescue 12%, FUS suppressor inactive and Abeta rescue inactive.
Screening CC(=O)Nc1cccc(-c2cn3ccccc3n2)c1 returned aSyn rescue -1%, TDP43 rescue -11%, MmCpn inh -3%, FUS suppressor inactive and Abeta rescue inactive.
`CCc1ccc(NC(=O)CSc2nccn2-c2ccc(OC)cc2)cc1` gave ClpP mod 1%, TDP43 rescue inconclusive, FUS suppressor inconclusive and Abeta rescue inactive.
For CC(Sc1nnc(-c2ccccc2)n1C)C(=O)NCc1ccco1 (stereo not drawn) the results were ClpP mod 1% and aSyn rescue 4%.
Screening COc1ccc(CCn2nnnc2C2(c3ccc(C)cc3)CC2)cc1 returned aSyn rescue -3%.
For COc1ccc(OC(=O)c2c(C)nn(-c3ccccc3)c2C)cc1 the results were ClpP mod -2%, aSyn rescue -20%, TDP43 rescue 22µM*, MmCpn inh 3%, FUS suppressor inactive and Abeta rescue inactive.
`CC1(C)CC2CC(C)(CN2C(=O)COC(=O)c2ccc(Cl)c(N)c2)C1` (stereo not drawn) gave ClpP mod inconclusive, aSyn rescue 0%, TDP43 rescue -22%, MmCpn inh 1%, FUS suppressor inactive and Abeta rescue inactive.
`O=C(CSc1n[nH]c(-c2ccccc2)n1)Nc1ncccn1` gave aSyn rescue -2%, TDP43 rescue 8%, MmCpn inh 1%, FUS suppressor inactive and Abeta rescue inactive.
`COc1ccccc1N1CC(O)=C(c2nc3ccccc3c(=O)[nH]2)C1=N` gave ClpP mod 32µM*, aSyn rescue 0%, TDP43 rescue 0%, MmCpn inh -1%, FUS suppressor inactive and Abeta rescue inactive.
CCN(C(=O)c1cc2c(=O)n3ccccc3nc2s1)C1CCCCC1 was read as aSyn rescue 1%, TDP43 rescue 18µM*, MmCpn inh -4%, FUS suppressor inactive and Abeta rescue inactive.
Screening O=C(CSCc1ccccc1Br)N/N=C/c1ccc2c(c1)OCO2 returned ClpP mod -2%, aSyn rescue -7%, TDP43 rescue 18µM*, MmCpn inh 1% and Abeta rescue inactive.
COc1ccc(NC(=O)c2sc3nc4c(cc3c2N)CCCCCC4)cc1 was read as ClpP mod 4%, TDP43 rescue inconclusive, FUS suppressor inactive and Abeta rescue inactive.
